# From the supplement of paper PMC10849652
# The full data set covers some 8,800 targets. This sample favours those with a hit. About 0.5% of all pairs of compound and target were hits. Unmarked numbers belong to inactive results.
# How the values were obtained:
# Assay in all cases: log2 fold change, soluble protein after heating vs DMSO (PISA); higher = thermal stabilisation; K562 lysate, 10 uM; active = over 0.2 and 3.5 SD of the protein, either way, in both replicates (recomputed)
# [1] = compound: C1=CC=C(C=C1)[C@H](COC2=CC3=C(C=C2)NC(=O)N3)NC(=O)C4=CC=CN(C4=O)CC5=CC(=C(C=C5)F)F
# Summary of the method: (§1)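 The values are log-two fold changes in thermal stability compared with solvent controls and come from duplicates. They were obtained by TMTpro 16plex LC-MS/MS, with channel sums equalised, on the supernatant after 21,000xg for 90 min. That supernatant came from crude K562 extract at 1 mg/mL protein treated with 10 μM compound for 30 min, heated for 3 min across 48°C-58°C, pooled and brought to 0.5% NP-40 at 4°C.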
# [2] = compound: CC1=C(SC2=C1C(=N[C@H](C3=NN=C(N32)C)CC(=O)N)C4=CC=C(C=C4)Cl)C
# Summary of the method: as §1
# [3] = compound: CC1=C2C(=CC=C1)N=C(N(C2=O)C3=CC=CC=C3C)CN4C=NC5=C(N=CN=C54)N
# Summary of the method: as §1
# [4] = compound: Cc1sc2c(c1C)C(c1ccc(Cl)cc1)=N[C@@H](CC(=O)OC(C)(C)C)c1nnc(C)n1-2
# Summary of the method: as §1
# [5] = compound: c1ccc([C@@H]2C[C@H]2NC2CCNCC2)cc1
# Summary of the method: as §1
# UniProt Q86VV8, sequence (Q86VV8 whole entry, looked up): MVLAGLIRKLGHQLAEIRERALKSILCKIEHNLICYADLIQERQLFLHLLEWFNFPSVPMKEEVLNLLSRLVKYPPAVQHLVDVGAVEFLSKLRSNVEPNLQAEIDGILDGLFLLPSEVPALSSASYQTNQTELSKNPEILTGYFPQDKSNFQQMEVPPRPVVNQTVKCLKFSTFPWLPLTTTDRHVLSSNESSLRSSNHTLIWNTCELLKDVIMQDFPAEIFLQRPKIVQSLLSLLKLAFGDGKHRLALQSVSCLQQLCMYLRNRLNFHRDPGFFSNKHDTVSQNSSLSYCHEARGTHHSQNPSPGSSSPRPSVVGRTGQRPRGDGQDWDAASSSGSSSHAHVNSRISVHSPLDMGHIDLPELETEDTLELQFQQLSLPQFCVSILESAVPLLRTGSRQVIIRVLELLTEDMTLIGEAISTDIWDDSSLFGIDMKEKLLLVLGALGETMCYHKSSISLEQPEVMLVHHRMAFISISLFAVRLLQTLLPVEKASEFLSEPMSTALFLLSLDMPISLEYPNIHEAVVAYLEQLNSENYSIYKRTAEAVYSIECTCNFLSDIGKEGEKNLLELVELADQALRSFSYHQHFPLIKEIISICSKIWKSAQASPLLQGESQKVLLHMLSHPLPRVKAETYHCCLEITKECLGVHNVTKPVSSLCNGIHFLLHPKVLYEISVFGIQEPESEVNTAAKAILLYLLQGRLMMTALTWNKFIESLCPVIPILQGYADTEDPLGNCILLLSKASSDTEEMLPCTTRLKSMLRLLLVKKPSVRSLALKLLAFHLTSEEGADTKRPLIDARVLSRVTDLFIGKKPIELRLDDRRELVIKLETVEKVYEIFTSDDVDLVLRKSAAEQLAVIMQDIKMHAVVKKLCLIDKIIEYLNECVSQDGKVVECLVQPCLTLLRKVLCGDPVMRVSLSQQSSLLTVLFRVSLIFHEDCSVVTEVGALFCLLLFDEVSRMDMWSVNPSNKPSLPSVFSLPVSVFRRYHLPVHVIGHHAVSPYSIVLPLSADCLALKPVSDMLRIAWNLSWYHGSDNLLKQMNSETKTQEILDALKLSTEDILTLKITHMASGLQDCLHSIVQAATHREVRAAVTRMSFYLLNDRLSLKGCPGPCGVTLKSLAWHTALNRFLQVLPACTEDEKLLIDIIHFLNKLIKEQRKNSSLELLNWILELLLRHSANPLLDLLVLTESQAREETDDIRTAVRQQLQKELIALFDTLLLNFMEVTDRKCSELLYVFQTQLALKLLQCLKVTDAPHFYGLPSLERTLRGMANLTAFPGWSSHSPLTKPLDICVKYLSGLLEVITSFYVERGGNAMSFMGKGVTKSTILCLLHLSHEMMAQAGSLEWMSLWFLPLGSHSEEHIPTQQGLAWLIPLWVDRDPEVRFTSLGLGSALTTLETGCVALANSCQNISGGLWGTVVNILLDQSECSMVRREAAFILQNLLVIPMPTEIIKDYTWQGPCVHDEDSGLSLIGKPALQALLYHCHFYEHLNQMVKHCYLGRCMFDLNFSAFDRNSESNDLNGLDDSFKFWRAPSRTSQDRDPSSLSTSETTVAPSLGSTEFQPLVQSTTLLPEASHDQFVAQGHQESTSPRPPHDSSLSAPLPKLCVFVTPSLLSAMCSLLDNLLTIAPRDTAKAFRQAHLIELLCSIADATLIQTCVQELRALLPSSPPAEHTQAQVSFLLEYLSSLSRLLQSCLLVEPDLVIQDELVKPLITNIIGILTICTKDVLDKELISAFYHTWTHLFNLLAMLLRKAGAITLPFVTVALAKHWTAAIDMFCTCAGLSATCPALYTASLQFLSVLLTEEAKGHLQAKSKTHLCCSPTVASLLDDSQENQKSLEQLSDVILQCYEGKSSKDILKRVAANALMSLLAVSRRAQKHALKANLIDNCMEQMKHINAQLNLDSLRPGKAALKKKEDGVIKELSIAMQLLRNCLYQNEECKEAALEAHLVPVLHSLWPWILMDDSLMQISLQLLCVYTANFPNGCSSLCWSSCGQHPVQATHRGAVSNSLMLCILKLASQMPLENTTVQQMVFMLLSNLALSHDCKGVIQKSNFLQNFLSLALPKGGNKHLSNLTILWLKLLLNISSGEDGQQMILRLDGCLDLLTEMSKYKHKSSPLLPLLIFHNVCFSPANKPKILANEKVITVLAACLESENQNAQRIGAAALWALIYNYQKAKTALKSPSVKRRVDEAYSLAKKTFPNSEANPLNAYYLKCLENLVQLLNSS
# UniProt Q8NC44, sequence (Q8NC44 whole entry, looked up): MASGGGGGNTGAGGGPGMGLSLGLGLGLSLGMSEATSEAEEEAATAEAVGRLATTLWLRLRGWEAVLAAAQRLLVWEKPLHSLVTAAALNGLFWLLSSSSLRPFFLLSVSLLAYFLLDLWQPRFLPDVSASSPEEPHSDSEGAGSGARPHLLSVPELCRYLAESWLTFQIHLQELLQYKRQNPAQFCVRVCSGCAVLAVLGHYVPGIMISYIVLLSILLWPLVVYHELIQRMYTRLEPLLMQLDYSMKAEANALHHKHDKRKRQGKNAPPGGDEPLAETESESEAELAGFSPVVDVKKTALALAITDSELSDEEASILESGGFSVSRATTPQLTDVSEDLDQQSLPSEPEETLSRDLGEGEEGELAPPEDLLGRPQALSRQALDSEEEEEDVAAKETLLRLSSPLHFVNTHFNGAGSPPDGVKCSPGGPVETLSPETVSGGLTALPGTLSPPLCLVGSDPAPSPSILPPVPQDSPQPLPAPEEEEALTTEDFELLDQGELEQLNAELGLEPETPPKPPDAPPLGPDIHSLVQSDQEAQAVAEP
# UniProt Q9Y225, sequence (Q9Y225 whole entry, looked up): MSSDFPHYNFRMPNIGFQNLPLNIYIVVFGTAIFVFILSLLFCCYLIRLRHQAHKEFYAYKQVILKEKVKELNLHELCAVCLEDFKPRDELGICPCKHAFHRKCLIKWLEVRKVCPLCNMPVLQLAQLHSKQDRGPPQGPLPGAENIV
# UniProt Q92698, sequence (Q92698 whole entry, looked up): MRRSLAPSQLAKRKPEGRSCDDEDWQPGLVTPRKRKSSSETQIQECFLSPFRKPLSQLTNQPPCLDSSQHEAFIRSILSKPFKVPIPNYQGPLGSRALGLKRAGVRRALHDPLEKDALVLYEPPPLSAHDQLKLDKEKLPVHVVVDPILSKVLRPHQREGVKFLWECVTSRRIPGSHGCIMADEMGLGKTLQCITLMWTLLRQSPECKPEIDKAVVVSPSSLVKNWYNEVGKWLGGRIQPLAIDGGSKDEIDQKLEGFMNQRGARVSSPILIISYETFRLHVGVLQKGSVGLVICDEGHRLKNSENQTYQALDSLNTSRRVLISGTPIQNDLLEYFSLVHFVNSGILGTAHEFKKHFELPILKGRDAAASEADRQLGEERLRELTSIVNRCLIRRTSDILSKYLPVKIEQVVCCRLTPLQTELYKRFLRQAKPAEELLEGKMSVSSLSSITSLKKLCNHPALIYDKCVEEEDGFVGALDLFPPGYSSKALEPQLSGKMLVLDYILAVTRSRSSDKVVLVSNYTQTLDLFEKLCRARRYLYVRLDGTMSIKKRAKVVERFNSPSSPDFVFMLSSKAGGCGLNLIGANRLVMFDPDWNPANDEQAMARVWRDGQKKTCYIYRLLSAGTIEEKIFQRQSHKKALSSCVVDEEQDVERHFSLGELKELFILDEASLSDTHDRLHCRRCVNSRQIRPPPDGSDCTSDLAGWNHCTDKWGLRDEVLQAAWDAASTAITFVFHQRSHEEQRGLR
# UniProt Q6NUM9, sequence (Q6NUM9 whole entry, looked up): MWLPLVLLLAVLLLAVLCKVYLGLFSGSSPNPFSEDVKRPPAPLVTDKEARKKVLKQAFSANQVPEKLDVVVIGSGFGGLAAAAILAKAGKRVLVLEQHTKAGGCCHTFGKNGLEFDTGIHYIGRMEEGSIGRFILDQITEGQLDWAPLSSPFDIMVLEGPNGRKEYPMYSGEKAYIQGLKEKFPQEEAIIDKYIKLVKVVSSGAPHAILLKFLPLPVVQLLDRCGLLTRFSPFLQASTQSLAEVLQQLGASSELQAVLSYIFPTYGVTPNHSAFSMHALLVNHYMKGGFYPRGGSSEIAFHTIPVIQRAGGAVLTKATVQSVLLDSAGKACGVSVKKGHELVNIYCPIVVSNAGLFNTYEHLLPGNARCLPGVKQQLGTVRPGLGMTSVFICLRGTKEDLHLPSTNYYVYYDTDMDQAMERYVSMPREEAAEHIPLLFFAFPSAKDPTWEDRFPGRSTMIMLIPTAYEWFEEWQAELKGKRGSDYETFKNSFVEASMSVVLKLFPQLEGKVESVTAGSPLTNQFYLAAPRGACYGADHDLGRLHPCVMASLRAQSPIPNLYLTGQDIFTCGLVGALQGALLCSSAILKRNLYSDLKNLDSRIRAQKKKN
# UniProt Q99496, sequence (Q99496 whole entry, looked up): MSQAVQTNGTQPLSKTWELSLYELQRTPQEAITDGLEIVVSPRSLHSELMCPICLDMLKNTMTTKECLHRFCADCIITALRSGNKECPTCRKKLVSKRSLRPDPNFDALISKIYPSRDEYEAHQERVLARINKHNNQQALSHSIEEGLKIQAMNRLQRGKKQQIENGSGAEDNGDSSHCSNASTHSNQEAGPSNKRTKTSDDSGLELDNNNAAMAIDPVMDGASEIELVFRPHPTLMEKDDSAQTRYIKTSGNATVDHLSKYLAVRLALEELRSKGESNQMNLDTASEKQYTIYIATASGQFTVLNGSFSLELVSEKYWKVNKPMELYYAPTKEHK
# UniProt Q8TEB9, sequence (Q8TEB9 whole entry, looked up): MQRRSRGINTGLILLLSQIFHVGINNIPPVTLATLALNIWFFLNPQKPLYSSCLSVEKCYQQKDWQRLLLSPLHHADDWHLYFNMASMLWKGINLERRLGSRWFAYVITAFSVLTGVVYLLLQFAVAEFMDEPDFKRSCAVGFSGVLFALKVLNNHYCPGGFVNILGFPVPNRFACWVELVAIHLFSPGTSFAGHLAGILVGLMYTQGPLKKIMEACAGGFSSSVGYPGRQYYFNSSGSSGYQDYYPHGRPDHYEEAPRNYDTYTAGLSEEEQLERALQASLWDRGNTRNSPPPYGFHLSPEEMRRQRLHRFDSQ
Target,log2 fold change [1],log2 fold change [2],log2 fold change [3],log2 fold change [4],log2 fold change [5]
SDHC (UniProt Q99643),-0.045,-0.016,0.035,-0.085,-0.09
RAC2 (UniProt P15153),-0.116,0.043,-0.032,0.067,0.028
RFC4 (UniProt P35249),-0.026,-0.059,0.006,0.028,0.01
RAPGEF4 (UniProt Q8WZA2),0,0.092,0.06,-0.274,-0.558
SCO1 (UniProt O75880),-0.021,0.017,0,0.136,-0.027
RPTOR (UniProt Q8N122),0.015,-0.024,0.035,-0.008,0.04
RETSAT (UniProt Q6NUM9),0.103,-0.037,0.148,-0.145,-0.015
RECQL4 (UniProt O94761),0.002,-0.012,0.073,-0.011,0.154
RBM5 (UniProt P52756),-0.074,0.08,0.062,0.146,0.103
RNF2 (UniProt Q99496),,,0.03,-0.091,0.343
"QSER1, A0A3B3IRW6",,,0.047,-0.027,
RFWD3 (UniProt Q6PCD5),-0.058,0.132,0,-0.072,0.049
RPS6KB1 (UniProt P23443),0.029,-0.051,0.027,0.023,-0.018
RBM45 (UniProt Q8IUH3),,,,,-0.026
S100A6 (UniProt P06703),,,-0.084,-0.1,0.104
RELN (UniProt P78509),0.033,-0.007,0.025,-0.089,-0.036
RALGAPB isoform 3 (UniProt Q86X10),0.107,0.05,,0.189,0.153
RNPC3 (UniProt Q96LT9),,,,-0.029,-0.034
SASS6 (UniProt Q6UVJ0),-0.01,0.028,0,0.021,0.037
SCAF1 (UniProt Q9H7N4),0.112,-0.492 (active),0.002,-0.007,0.019
SATB2 (UniProt Q9UPW6),,,-0.019,0.021,-0.045

Target,log2 fold change [1],log2 fold change [2],log2 fold change [3],log2 fold change [4],log2 fold change [5]
QRSL1 (UniProt Q9H0R6),-0.005,-0.056,-0.101,0.041,0.094
RARS (UniProt P54136),-0.014,0.038,0.024,0.028,0.091
RNF17 (UniProt Q9BXT8),-0.241,1 (active),,0.129,0.451
RHOU (UniProt Q7L0Q8),,,0.065,-0.1,-0.015
RXRA (UniProt P19793),,,,0.167,-0.149
RAD54L (UniProt Q92698),-0.013,-0.031,,-0.299,-1.06 (active)
SEC16A isoform 3 (UniProt O15027),,,,-0.006,
RMI2 (UniProt Q96E14),,,-0.18,0.079,
SERAC1 (UniProt Q96JX3),-0.122,0.145,,0.11,0.065
RPS6KA5 (UniProt O75582),,,-0.084,-0.024,-0.017
RTTN (UniProt Q86VV8),0.089,-0.033,-0.289,0.046,0.024
RYR1 (UniProt P21817),-0.011,-0.028,,-0.093,-0.055
RETREG2 (UniProt Q8NC44),-0.095,0.016,0.084,,0.004
RNASEH1 (UniProt O60930),,,,,0.11
RHOA (UniProt P61586),0.177,0.06,0.038,0.02,0.07
RUFY2 isoform 1 (UniProt Q8WXA3),-0.28,-0.106,-0.087,,-0.111
RNF24 isoform 2 (UniProt Q9Y225),-0.219,0.037,,,-0.115
RHBDD1 (UniProt Q8TEB9),-0.032,0.058,-0.117,,0.039
SEMA4G isoform 2 (UniProt Q9NTN9),,,0.105,0.021,0.066
RDH11 (UniProt Q8TC12),,,0.064,0.069,-0.085
SCNM1 (UniProt Q9BWG6),,,,-0.332,0.014
